Reference: PubChem BioAssay AID588458 (Sanford-Burnham Center for Chemical Genomics, 2011)
Several values for one entry are separate records, joined by “and”; a condition that tells them apart may be missing. Identical values can stand only once. Hit rate of the full screen: of about 360,000 compounds, about 3,000 (0.83%) were called active. No stated cut-off is given here; in the data, active means inhibition above about 50%; inactive means the rest. This excerpt belongs to a sample that is enriched for actives. More than one record can exist for a structure, and the calls need not agree.

Target: DNA (cytosine-5)-methyltransferase 1 (Homo sapiens) (UniProt P26358)
Assay: inhibition of DNA methyltransferase DNMT1 – biochemical, molecular beacon, fluorescence, HinP1I cleavage, uHTS, primary screen (AID 588458)
Details: at 10 µM, stronger effect = higher value

Chain of DNA (cytosine-5)-methyltransferase 1 (Homo sapiens) (P26358 504-1616 limits assumed): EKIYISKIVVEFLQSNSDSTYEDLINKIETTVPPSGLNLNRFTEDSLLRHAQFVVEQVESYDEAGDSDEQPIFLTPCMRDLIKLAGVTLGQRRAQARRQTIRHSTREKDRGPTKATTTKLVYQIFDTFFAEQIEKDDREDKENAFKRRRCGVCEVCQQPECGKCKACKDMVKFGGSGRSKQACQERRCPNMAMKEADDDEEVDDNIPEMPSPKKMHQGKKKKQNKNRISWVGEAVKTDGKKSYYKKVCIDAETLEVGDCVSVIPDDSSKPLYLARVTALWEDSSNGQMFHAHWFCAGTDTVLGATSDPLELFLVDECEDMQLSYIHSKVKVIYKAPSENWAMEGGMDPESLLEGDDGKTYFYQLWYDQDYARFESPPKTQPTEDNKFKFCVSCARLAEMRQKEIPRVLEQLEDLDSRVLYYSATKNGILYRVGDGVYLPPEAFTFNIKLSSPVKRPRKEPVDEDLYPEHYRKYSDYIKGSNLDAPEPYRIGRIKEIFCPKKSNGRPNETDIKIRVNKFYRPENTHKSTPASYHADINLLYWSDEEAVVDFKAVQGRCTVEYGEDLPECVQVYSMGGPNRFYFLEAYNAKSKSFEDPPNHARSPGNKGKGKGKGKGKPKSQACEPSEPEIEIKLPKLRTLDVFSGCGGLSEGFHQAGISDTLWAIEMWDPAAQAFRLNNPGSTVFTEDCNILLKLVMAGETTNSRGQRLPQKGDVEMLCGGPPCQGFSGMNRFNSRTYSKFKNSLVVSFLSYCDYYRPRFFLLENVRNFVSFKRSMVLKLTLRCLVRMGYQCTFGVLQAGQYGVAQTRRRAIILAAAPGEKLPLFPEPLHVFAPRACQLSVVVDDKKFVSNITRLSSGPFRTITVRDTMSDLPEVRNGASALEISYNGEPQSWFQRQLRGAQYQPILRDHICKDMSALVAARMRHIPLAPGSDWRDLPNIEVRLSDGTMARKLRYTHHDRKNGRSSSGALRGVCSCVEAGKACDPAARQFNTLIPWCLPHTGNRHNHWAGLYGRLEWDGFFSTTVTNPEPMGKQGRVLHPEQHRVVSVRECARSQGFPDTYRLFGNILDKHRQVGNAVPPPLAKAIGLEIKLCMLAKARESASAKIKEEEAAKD

| Compound | inhibition (reported as % activation of signal) |
| --- | --- |
| Cc1ccc(C(=O)NNc2ncnc3ccccc23)cc1 | 2.1% (inactive) |
| CCOC1=C2[C@H]([C@H]3C(=O)N(c4ccccc4)C(=O)[C@H]3C1)[C@@H](c1ccccc1)N(S(=O)(=O)c1ccc(C)cc1)[C@H]2c1ccccc1 | 0.54% (inactive) |
| O=C(c1ccc(S(=O)(=O)NCc2ccco2)cc1)N1CCN(c2ccccc2)CC1 | 3.68% (inactive) |
| CCCS(=O)(=O)NC(=O)C1(C)CCN(C(=O)c2sccc2C)C1 (stereo not drawn) | -0.36% (inactive) |
| CN(C)CCNC(=O)c1cccc(-c2cnc3c(NC=O)cc(-c4cccc(C(F)(F)F)c4)cn23)c1 | -1.67% (inactive) |
| Cc1cc(=O)oc(C)c1C(=O)NC1CC(C)(C)NC(C)(C)C1 | 4.08% (inactive) |
| COc1cccc(C(=O)Nc2ccc3nc4n(c(=O)c3c2)CCCCC4)c1 | 3.72% (inactive) |
| O=C(COc1ccc([N+](=O)[O-])cc1)Nc1cccc(C(=O)Nc2ccccc2C(=O)O)c1 | -0.08% (inactive) |
| Cc1ccc(N=C2NC(=O)/C(=C/C=C/c3ccco3)S2)cc1C | 71.1% (active) |
| COc1ccc(C2=NOC3(CC(=O)N(c4ccc(Cl)cc4)C3=O)C2)c(OC)c1 (stereo not drawn) | -6.34% (inactive) |
| CC(C)C[C@H](NC(=O)C1CC(=O)N(c2ccc3c(c2)OCCO3)C1)C(=O)NC1CCCC1 (stereo partly drawn) | -0.87% (inactive) |
| O=C(CCS(=O)(=O)c1ccc(Br)cc1)NCCc1ccc(Cl)cc1 | 68.7% (active) |
| CC(c1nnc(SCC(=O)Nc2sccc2C#N)n1-c1ccc(Cl)cc1)N(C)C (stereo not drawn) | -2.07% (inactive) |
| CCC(C)OC(=O)C(C)Oc1ccc(-c2ccccc2)cc1 (stereo not drawn) | -3.17% (inactive) |
| O=C(OCCO)c1cc(Cl)c(C(=O)OCCO)cc1Cl | -0.85% (inactive) |
| CCOC(=O)c1c(C)[nH]c(C)c1C(=O)CSc1nc(N)cc(N)n1 | -17.2% (inactive) |
| CC(C)(C(=O)N1CCC1(C)C(=O)NS(=O)(=O)c1ccc(Br)cc1)c1ccccc1 (stereo not drawn) | 1.25% (inactive) |
| Cc1nnc(N/N=C/c2ccccn2)[nH]c1=O | 5.44% (inactive) |
| O=C(CC1C(=O)NCCN1Cc1ccc(-c2ccccc2)cc1)NCc1ccncc1 (stereo not drawn) | -12.2% (inactive) |
| COc1cc(F)ccc1-c1cc(C(=O)NCC2CCCCC2)[nH]n1 | -0.63% (inactive) |
| CCCCn1nnnc1C(c1cccc(OC)c1OC)N1CCN(C/C=C/c2ccccc2)CC1 (stereo not drawn) | -2.12% (inactive) |
| CC1(C(=O)NCc2ccc3c(c2)OCO3)CCN1CCc1ccccc1 (stereo not drawn) | 0.65% (inactive) |
| CC(C)(C)OC(=O)C[C@@H]1C/C=C\C[C@@H](CC(=O)N[C@@H](CO)Cc2ccccc2)C(=O)N2CCC[C@H]2COC1=O | 1.28% (inactive) |
| CCc1ccc(NC(=O)C(=O)NNC(=O)c2cccs2)cc1 | 1.5% (inactive) |
| Cc1ccc(NC(=O)c2cc(-c3ccc(C)o3)nc3ccccc23)nc1 | 76.5% (active) |
| CC(C)C(=O)Nc1oc(-c2ccccc2)cc1C#N | 1.41% (inactive) |
| COCCNC(=O)Nc1ccc2nc(-c3ccco3)c(-c3ccco3)nc2c1 | 110% (active) |

| Compound | inhibition (reported as % activation of signal) |
| --- | --- |
| C/C(=N/N1CCN(Cc2cccc3ccccc23)CC1)c1cccnc1 | -1.56% (inactive) |
| CC(C)(C)C(=O)N1CCC[C@@]1(CO)C(=O)O | 5.81% (inactive) |
| CO/N=C(\C(=O)N[C@@H]1C(=O)N2C(C(=O)O)=C(COC(C)=O)CS[C@H]12)c1csc(N)n1 (stereo in doubt) | 20.2% (inactive) and 7.93% (inactive) and 65.2% (active) |
| O=C(Nc1cccc(-c2nc3ccccc3[nH]2)c1)c1ccc(C(=O)Nc2cccc(-c3nc4ccccc4[nH]3)c2)cc1 | 56.8% (active) |
| CCCCNc1c(-c2cccc(Sc3ccc(OC)cc3)c2)nc2ccccn12 | -24.9% (inactive) |
| Cc1nnc(N(Cc2ccco2)C(=O)c2ccno2)s1 | -1.27% (inactive) |
| Cn1c(Nc2ccc(F)cc2)nc2cc(-c3ccsc3)sc2c1=O | 1.88% (inactive) |
| Cc1ccc(S(=O)(=O)N2CCN=C2SCc2c(F)cccc2Cl)cc1 | -1.13% (inactive) |
| CCN(CC)S(=O)(=O)c1ccc(N2CC(C(=O)NCc3cccnc3)CC2=O)cc1 (stereo not drawn) | 2.78% (inactive) |
| CC/C=C/C(=O)N1CC2(CC(c3cccc(NC(=O)CC)c3)=NO2)C[C@H]1C(N)=O (stereo partly drawn) | 5.63% (inactive) |
| CCOc1ccc(-n2cnnn2)cc1S(=O)(=O)N1CCC(C)CC1C (stereo not drawn) | 4.44% (inactive) |
| O=C(CCNC(=O)c1ccccc1)NN=Cc1ccc(Br)o1 | 50.6% (active) |
| CC(C)CCSc1ncnc2c1oc1nc3c(cc12)COC(C)(C)C3 | 0.16% (inactive) |
| O=C(NCCN1CCOCC1)c1cc(Sc2cccc(Cl)c2)nc2ccccc12 | -4.33% (inactive) |
| Nc1cc2c(cc1Br)-c1ccc(F)cc1C2=O | 71.6% (active) |
| CC(C)Nc1nnc(SCC(=O)c2c[nH]c3ccccc23)s1 | -9.78% (inactive) |
| NC(=O)C1CCCN(CC(=O)N2CCN(c3ccccc3)CC2)C1 (stereo not drawn) | 1.67% (inactive) |
| COc1ccc(Br)cc1/C=N/Nc1ccc(S(=O)(=O)Nc2ccccc2C(=O)O)cc1[N+](=O)[O-] | 97.5% (active) |
| COc1ccc2sc(-c3ccc(S(C)(=O)=O)cc3)c(C#Cc3cncn3C)c2c1 | -10.4% (inactive) |
| O=C(O)C(c1ccccc1)N1C(=O)/C(=C\c2ccc(-c3cccc(Cl)c3)o2)SC1=S (stereo not drawn) | 79.8% (active) |
| O=C(NNC(=O)c1cc(-c2ccccc2Cl)nc2ccccc12)c1csc(N2CCOCC2)n1 | 1.75% (inactive) |
| O=C(COC(=O)CSc1ccccc1)Nc1ccc(F)cc1F | -0.57% (inactive) |
| Nc1nc2c(ncn2[C@@H]2O[C@H](CNS(=O)(=O)N3CCc4ccccc4C3)[C@@H](O)[C@H]2O)c(=O)[nH]1 | 0.15% (inactive) |
| CC(=O)c1ccc(Nc2nc(C(N)c3ccccc3)cs2)cc1 (stereo not drawn) | 80.3% (active) |
| Cc1ccc(C)n1-c1ccncc1 | -0.41% (inactive) |
| CCOc1cc(NC(=S)NCc2ccco2)c(OCC)cc1NC(=O)c1ccco1 | -8.9% (inactive) |
